Here are results for 40 molecules from PubChem BioAssay (Tox21).

Structures are written as SMILES. Results filed as inconclusive are left out. Active and inactive are the calls of the source. The call rests on the fitted dose curve.

The nature of this assay: qHTS assay to identify small molecule agonists of the AP-1 signaling pathway - cell viability counter screen (AID 1159525). Further: nearly all actives have a fitted effect of over 55% in size. The settings on record: ME-180 (cervical carcinoma) AP-1-bla cells viability, ATP luminescence, 5 h; series mostly up to 76.8 µM. From the text: National Center for Advancing Translational Sciences [NCATS]
NIH Chemical Genomics Center [NCGC]
U.S. Environmental Protection Agency [EPA]
National Institutes of Environmental Health Sciences [NIEHS]
National Toxicology Program [NTP]
U.S. Food and Drug Administration [FDA]
Activator protein-1 (AP-1), a transcription factor, plays an important role in tumor genesis by regulating genes involved in cell proliferation, differentiation, apoptosis, and angiogenesis. AP-1 activity is induced by a complex network of signaling pathways that involves extracellular signals, such as growth factors. The AP-1 protein complex formed from c-Fos and c-Jun binding to the AP-1 response element results in transcriptional activation of genes containing such elements within their promoter.
Low molecular weight molecules have been discovered and developed to modulate various components of these signaling pathways, for example, MAP kinase inhibitors. However, many points of pathway modulation remain untested due to the lack of chemical probes making this signaling locus of general interest.
Using a beta-lactamase reporter-gene under control of the AP-1 response element, a cell-based assay [CellSensor(TM) AP-1-bla ME-180 developed by Invitrogen Corp.] was used to measure EGF-induced signaling. The Tox21 10K library compounds were measured for their ability to positively modulate the action of EC50 EGF on reporter gene activity. Compounds were screened in a 15-pt titration series in 1536-well format. The cytotoxicity of the Tox21 compound library against this cell line was tested in parallel by measuring the intra cellular ATP content in the same wells.
Tox21 Assay Protocol Summary:
2500 cells/5uL in Opti-MEM medium containing 0.5% dialyzed FBS, 0.1 mM NEAA, 1 mM sodium pyruvate and 10 mM HEPES was dispensed into 1536-well black wall/clear bottom plates using a Multidrop dispenser and cells were cultured at 37 degrees Celsius overnight. Next day 23 nL of compounds dissolved in DMSO, positive controls or DMSO were delivered to each well using a pin tool. The plates were incubated at 37 degrees Celsius for 5 hours. 1 uL of LiveBLAzerTM B/G FRET substrate (Solution A+B+C+D) was added to each well using a Flying Reagent Dispenser. After incubated at room temperature for 2.5 hours the plates were measured on an EnVision plate reader at Excitation 405nm, Emission1=460nm and Emission 2=530nm. The %Activity was determined from the ratio of 460nm/530nm.
After the plates were read for Beta-Lactamase assay on Envision; 3 ul Cell Titer Glo (Promega) was added to measure the cytotoxicity and the plates were then incubated at RT in dark for 30 min. The luminescence was read on ViewLux (Perkin Elmer, Shelton, CT) using 6 sec exposure. ViewLux data was expressed as relative luminescence units.
For primary data analysis, raw plate reads for each titration point were first normalized relative to […] EGF control (100%) and DMSO only wells (basal, 0%).
For primary data analysis for viability assay, raw plate reads for each titration point were first normalized Tetra n-octyl ammonium bromide control (-100%) and DMSO (control, 100%).
Consider `CC(C)C(=O)OCc1cccc(OC(=O)[C@@H]2N3C(=O)[C@@H](NC(=O)Cc4ccccc4)[C@H]3SC2(C)C)c1`, for which the result was inactive.

On to `O=C(CS(=O)Cc1ccco1)NC/C=C\COc1cc(CN2CCCCC2)ccn1` (stereo not given), for which the molecule was classed as inactive.

For the molecule `C[C@@H]1O[C@@H](O[C@@H]2[C@@H](O)[C@H](OCCc3ccc(O)c(O)c3)O[C@H](CO[C@@H]3O[C@H](CO)[C@@H](O)[C@H](O)[C@H]3O)[C@H]2OC(=O)/C=C/c2ccc(O)c(O)c2)[C@H](O)[C@H](O)[C@H]1O`, the molecule was classed as inactive.

As for `C[Si](C)(C)C`, the molecule was classed as inactive.

Take `O=C1c2cccc3c2[C@H](CCC3)CN1[C@@H]1CN2CCC1CC2`: the molecule was called inactive.

Turning to `CCC(CC)CO`, the molecule was classed as inactive.

For the molecule `CCC(C)(CCC(C)C)C(=O)O` (stereo not given), the call was inactive.

As for `CCC(C=O)CC`, the result was inactive.

Turning to `COc1cc(NS(=O)(=O)c2ccc(N)cc2)nc(OC)n1`, the molecule was called inactive.

In the case of `BrCc1cccc(Oc2ccccc2)c1`, the molecule was classed as inactive.

Take `Cc1cccc(C)c1NC(=O)c1ccccc1C(=O)O`: the outcome was inactive.

On to `Cc1cccc2nccnc12`, for which the molecule was called inactive.

Take `CC(C)OC(=O)CCCCC(=O)OC(C)C`: the outcome was inactive.

For the molecule `c1ccc2c(c1)ccc1c3ccccc3ccc21`, the molecule was called inactive.

As for `CCCCCOC(=O)CCC`, the molecule was classed as inactive.

For `CC(C)(C)OC(=O)c1ccc(O)cc1`, the molecule was called inactive.

On to `Nc1ccc(S(=O)(=O)Nc2ccc(Cl)nn2)cc1`, for which the outcome was inactive.

Take `O=S(=O)(O)CCN1CCN(CCO)CC1`: the molecule was classed as inactive.

As to `O=C(O)CCSSCCC(=O)O`, the result was inactive.

As for `O=Cc1ccc(Cl)c(Cl)c1`, the molecule was classed as inactive.

On to `O=C(OCC(COC(=O)c1cccnc1)(COC(=O)c1cccnc1)COC(=O)c1cccnc1)c1cccnc1`, for which the call was inactive.

With `CN1CCN(CC(=O)N2c3ccccc3C(=O)Nc3cccnc32)CC1`, the viability change, negative = cytotoxic is 2.29% [at 6.97 µM] (inactive).

`COCCOCCOCCOCCO`: the result was inactive.

Consider `COP(=O)(OC)OC(c1ccc(Cl)cc1)P(=O)(OC)OC` (stereo not given), for which the result was inactive.

With `CCN1CCc2nc(N)oc2CC1`, the outcome was inactive.

Turning to `CC(=O)c1ccc2c(c1)Cc1ccccc1-2`, the call was inactive.

Take `CC1=C(C(=O)O)N2C(=O)[C@@H](NC(=O)[C@H](N)c3ccc(O)cc3)[C@H]2SC1`: the molecule was classed as inactive.

With `COc1cc2c(cc1OC)C(=O)CC2`, the molecule was called inactive.

For the molecule `CCC(C)NC(N)=O` (stereo not given), the outcome was inactive.

In the case of `O=C(OCC(O)CO)c1ccccc1Nc1ccnc2c(C(F)(F)F)cccc12` (stereo not given), the molecule was classed as inactive.

`Cc1ccsc1/C=C/C1=NCCCN1C`: the result was inactive.

As to `CCOC(=O)[C@H](CCc1ccccc1)N[C@@H](C)C(=O)N1C(=O)N(C)C[C@H]1C(=O)O`, the result was inactive.

Take `CC(=O)Nc1ccc(S(=O)(=O)Cl)cc1`: the outcome was inactive.

`CNS(=O)(=O)CCc1ccc2[nH]cc(C3CCN(C)CC3)c2c1`: the result was inactive.

As for `N#Cc1ccc(C(=O)O)cc1`, the molecule was classed as inactive.

`CC(C(=O)O)c1ccc2c(c1)CC(=O)c1ccccc1S2` (stereo not given): the molecule was classed as inactive.

In the case of `C[C@@H](O)[C@H]1C(=O)N2C(C(=O)O)=C(SCCN=CN)C[C@H]12`, the result was inactive.

In the case of `CO[C@@H]1[C@@H](OC(N)=O)[C@@H](O)[C@H](Oc2ccc3c(O)c(NC(=O)c4ccc(O)c(CC=C(C)C)c4)c(=O)oc3c2C)OC1(C)C`, the molecule was classed as inactive.

For the molecule `COc1cc(N)ccc1C`, the outcome was inactive.

Turning to `C=C1CC/C=C(\C)CC[C@@H]2[C@@H]1CC2(C)C`, the molecule was classed as inactive.
